Hits are enriched below; roughly 2.3% of the tested compounds scored in any of these assays.
Mcl1 Noxa PPI = disrupts binding of human Mcl-1 to Noxa peptide; inhibition, % at 21.7 µM; Q07820; actives 1.5% (n = 220,000); AID 1022; TR-FRET Mcl-1/Noxa peptide binding, 2 h;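 active means compounds that cut the protein-peptide binding signal by more than 50% relative to plate controls in a single-dose test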;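 further: His-tagged Mcl-1 with rhodamine Noxa BH3 peptide and terbium anti-His antibody; 0% = Mcl-1 plus Noxa peptide wells and 100% = peptide-only wells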
Target sequence (Q07820 whole entry, looked up): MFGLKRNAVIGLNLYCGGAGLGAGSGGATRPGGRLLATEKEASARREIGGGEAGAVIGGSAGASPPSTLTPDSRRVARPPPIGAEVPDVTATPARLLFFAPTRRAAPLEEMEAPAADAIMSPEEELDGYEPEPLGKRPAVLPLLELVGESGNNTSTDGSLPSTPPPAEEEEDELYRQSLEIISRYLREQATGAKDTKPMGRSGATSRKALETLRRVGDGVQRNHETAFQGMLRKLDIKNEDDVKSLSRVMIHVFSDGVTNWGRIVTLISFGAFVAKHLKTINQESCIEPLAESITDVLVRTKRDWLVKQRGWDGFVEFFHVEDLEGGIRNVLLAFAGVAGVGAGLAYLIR
MCL1-BIM inh = MCL1-BIM-BH3 interaction inhibition (human); GST-MCL1 / FITC-Bim-BH3 fluorescence polarization; inhibition, % at 10.9 µM; Q07820; actives 0.68% (n = 320,000);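 active means inhibition above the mean inhibition of all tested compounds plus 3 SD, set per campaign, cut at about 40% in these data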;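 further: 0% = DMSO wells and 100% = unlabeled Bim-BH3 peptide control; higher means more loss of mP so more displacement of Bim peptide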
BCLXL inh = Bcl-xL (human) inhibition; actives 0.7% (n = 320,000); GST-Bcl-xL / FITC-Bim BH3 peptide fluorescence polarization; inhibition, % at 10.9 µM; AID 2129;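 active means inhibition above the mean of all tested compounds plus 3 SD, cutoff set per campaign, cut at about 30% in these data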;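 further: 0% = DMSO wells and 100% = unlabeled Bim-BH3 peptide competitor; inhibitors lower millipolarization by displacing the labeled peptide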
Target sequence (Q07817 whole entry, looked up): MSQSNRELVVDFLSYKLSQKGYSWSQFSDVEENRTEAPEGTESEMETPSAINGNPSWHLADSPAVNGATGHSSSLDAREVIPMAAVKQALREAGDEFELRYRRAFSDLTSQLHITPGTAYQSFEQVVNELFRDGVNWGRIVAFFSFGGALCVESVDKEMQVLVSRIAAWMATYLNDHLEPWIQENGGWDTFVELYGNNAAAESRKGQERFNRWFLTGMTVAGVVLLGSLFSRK
Mcl1 Bid PPI = Mcl-1/Bid interaction inhibition | Q07820 | TR-FRET Mcl-1/Bid-Dy647 peptide binding, 1536-well | inhibition, % at 21.7 µM | actives 0.97% (n = 220,000) | AID 1021;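 active means compounds that cut the binding signal by more than half at the single screening dose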;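 further: His-tagged Mcl-1 with europium anti-His antibody binding Bid BH3 peptide; 0% = Mcl-1 plus peptide wells and 100% = peptide-only wells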
Mcl-1 Bim block = disrupts Bim peptide binding to human Mcl-1; Bead-based flow cytometry, Bim peptide-Mcl-1 binding; inhibition, % at 10 µM; actives 0.1% (n = 190,000); in the data active means inhibition above about 40%;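 further: 0% = no compound tracer wells and 100% = peptide blocker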
GLD-1 RNA inh = GLD-1-TGE RNA interaction inhibition (C. elegans). Q17339. purified GLD-1 + fluorescein TGE RNA, fluorescence polarization. inhibition, % at 5.96 µM. actives 0.44% (n = 320,000). AID 2280;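 active means percent inhibition above a per-plate cutoff, the plate mean of test compounds plus 3 SD, cut at about 30% in these data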;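 further: 0% = DMSO wells with GLD-1 and probe and 100% = wells lacking GLD-1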
Active calls of the source: *; nt = no result given.

SMILES	Mcl1 Noxa PPI	MCL1-BIM inh	BCLXL inh	Mcl1 Bid PPI	Mcl-1 Bim block	GLD-1 RNA inh
CN(C)C(=O)CCC(=O)N1CCCC(N2CCN(c3cccc(C(F)(F)F)c3)CC2)C1 (configuration not stated)	nt	-2.9	-2.9	nt	nt	2.8
N#Cc1ccc(CO/N=C/c2ccccc2)cc1	-4.3	-3.7	-6.9	89.3*	0.0	0.7
Cc1ccccc1CNC(=O)Nc1cccs1	51.5*	16.9	8.6	-23.8	0.0	0.7
Cc1ccc(C)c(NC(=O)CCC(=O)N2CCOc3ccccc32)c1	nt	2.8	1.8	nt	nt	6.6
Cc1noc(C)c1COc1ccc(C(=O)NCCc2ccccn2)cc1	7.6	3.8	4.2	-10.5	0.0	2.5
CSC1=NSC2=NC(=O)/C(=C/c3coc4ccccc4c3=O)C(=N)N12	-55.7	52.4*	43.7*	-28.4	18.0	-58.4
CCCCN(C)C1=CC2=CC(=C(C#N)C#N)CCC2CC1 (configuration not stated)	1.6	18.0	38.6*	-30.5	nt	14.8
CCNc1ccc(Br)cc(C(=O)/C=C/c2ccc(Cl)cc2)c1=O	81.8*	-80.3	-23.7	20.1	5.0	4.3
O=C(N/N=C/C=C\c1ccccc1[N+](=O)[O-])c1cccs1	9.9	11.2	9.7	-13.5	0.0	4.7
O=C(COC(=O)CCNS(=O)(=O)c1ccccc1)NC(=O)Cc1ccccc1	nt	-0.2	3.2	nt	nt	3.8
CN(Cc1ccco1)C(=O)c1cc2c(s1)-c1ccc(Cl)cc1S(=O)(=O)C2	nt	6.0	5.3	nt	nt	7.1
Nc1cccc(C2=Nc3cccc4cccc(c34)N2)c1	74.1*	8.1	3.4	35.3	-3.0	2.2
CC12CCC(=O)N1C(C(=O)OCC(=O)Nc1sccc1C#N)CS2 (configuration not stated)	36.8	35.4	40.2*	1.4	1.0	22.0
COC(=O)N(NC(=O)C(O)(c1ccccc1)c1ccccc1)c1ccccc1	16.0	-3.6	1.1	60.1*	-6.0	4.0
COc1ccccc1C(=O)NC(=O)COC(=O)CN1C(=O)NC(C)(C)C1=O	nt	-0.1	1.1	nt	nt	-8.2
O=C(Nc1ccc(N2CCOCC2)cc1)Nc1ccc2nc(-c3ccco3)c(-c3ccco3)nc2c1	102.1*	12.4	19.7	42.5	7.0	14.7
C[C@@H](NC(=O)c1nc[nH]c1C(=O)N(C)Cc1ccccc1)c1ccccc1	nt	7.3	4.7	nt	nt	2.6
O=C(O)c1ccc(O)cc1O	nt	2.8	6.5	nt	nt	0.6
Cc1ccc(NC(=O)C(C)OC(=O)CCC2CCCCC2)cc1 (configuration not stated)	nt	0.0	3.1	nt	nt	8.3
COc1ccc(NC(=O)c2cc(-c3cc(OC)c(OC)c(OC)c3)nc3ccccc23)cc1OC	nt	3.9	2.2	nt	nt	6.2
O=S(=O)(Nc1c(S(=O)(=O)c2ccccc2)c2nc3ccccc3nc2n1C1CCCCC1)c1ccccc1	55.2*	2.7	4.8	57.2*	-5.0	7.0
COc1ccc(C2NC3=C(CCC3)C3(C#N)C(OC)(OC)N=C(N)C23C#N)cc1 (configuration not stated)	13.7	31.8	31.3*	-18.8	0.0	20.1
N#CC1=C(N)N(c2ccc(F)cc2)C2=C(C1c1ccc(O)cc1)S(=O)(=O)CC2 (configuration not stated)	89.5*	nt	nt	30.4	21.0	nt
N#C/C(=C/c1ccccc1OCc1ccc(F)cc1)c1ccc(C(=O)O)cc1	nt	-19.2	-10.0	nt	nt	-5.1
COc1ccccc1COCC(O)CNCC1(N2CCCCC2)CCCCC1 (configuration not stated)	12.0	6.7	7.0	62.2*	-2.0	2.3
SMILES	Mcl1 Noxa PPI	MCL1-BIM inh	BCLXL inh	Mcl1 Bid PPI	Mcl-1 Bim block	GLD-1 RNA inh
COc1ccc(S(=O)(=O)N2CCc3cc4c(cc3C2C)OCCCO4)cc1 (configuration not stated)	nt	6.6	-0.1	nt	nt	-5.6
CCCCN(C(=O)CSc1nnc(-c2ccc(OC)cc2)n1CC)c1c(N)n(Cc2ccccc2)c(=O)[nH]c1=O	60.4*	-10.7	4.5	-39.4	-3.0	6.7
Cc1sc(NC(=O)c2ccccc2)c(C(=O)N2CCN(C)CC2)c1C	37.9	-2.6	-0.3	86.4*	0.0	2.1
CC(=O)NCCc1c[nH]c2ccc(OCC(O)CNC(C)(C)C)cc12 (configuration not stated)	9.6	-10.1	-2.3	-127.5	nt	-7.7
NCCNC[C@@H]1COC2(CCCCCCCCCCC2)O1	24.2	-1.8	-0.8	58.9*	nt	-1.8
COC(=O)c1c(NC(=O)/C=C/C(=O)O)sc(Cc2ccccc2)c1C	14.2	0.8	5.9	-8.9	-5.0	0.2
COc1ccc(CN2CCN(C3CCC3)CC2CCO)c(C)c1C (configuration not stated)	nt	-2.2	-7.0	nt	nt	-7.7
COc1cccc(N2CCN(C(=O)CN(C)S(=O)(=O)c3ccc4c(c3)c(=O)n(C)c(=O)n4C)CC2)c1	14.7	-0.2	8.5	-8.3	-1.0	0.8
c1ccc(Oc2nc3ccccc3n3cccc23)cc1	8.2	-1.8	-2.3	67.1*	-2.0	3.7
COC(=O)c1cc(C(=O)OC)cc(N2C(=O)CC(Sc3nc(C)cc(C)n3)C2=O)c1 (configuration not stated)	7.5	5.2	4.9	-10.7	2.0	2.1
Cc1ccc(-c2cc(C(=O)OCC(=O)N(C)c3c(N)n(Cc4ccccc4)c(=O)[nH]c3=O)c3ccccc3n2)o1	nt	7.4	12.0	nt	nt	1.7
COc1cccc(-c2nn(C)c3sc(C(=O)NCc4ccc(C)o4)cc23)c1	59.8*	3.4	1.1	-7.9	2.0	4.5
O=[N+]([O-])c1cc(Cl)c2cccnc2c1O	-18.8	11.1	6.1	-71.7	0.0	0.1
O=C1CCCC2=C1C(c1ccc(Br)cc1)c1c([nH]c(=S)[nH]c1=O)N2 (configuration not stated)	52.9*	5.7	33.8*	-6.9	-4.0	8.3
O=C1CN(C(=O)CNCc2ccccc2)c2ccccc2N1	43.7	-2.6	-4.8	69.3*	nt	-3.7
COc1ccc2c(c1)OC[C@H]1[C@H]2N2C(=O)CN(Cc3ccc(F)cc3)C(=O)[C@@]2(C)[C@H]1c1ccccc1	nt	2.0	4.4	nt	nt	-5.6
CN1C(=O)Nc2cccc3cccc1c23	nt	6.6	1.4	nt	nt	2.1
Cc1ccc(SC[C@H](C)CN2CC[C@H](C(C)(C)C)CCC2=O)cc1	nt	-1.2	0.9	nt	nt	6.0
O=[N+]([O-])c1ccc(/C=N/NC(=S)Nc2ccc(Cl)cc2Cl)s1	87.5*	-3.4	-4.2	79.6*	nt	-12.2
Cn1cccc1/C=C1\SC(=S)N(NC(=O)c2ccccc2O)C1=O	-2.5	-84.9	-50.7	-24.5	nt	-130.8
COC(=O)Cn1cc(/C=N/NC(=O)COc2cccc3cccnc23)c2ccccc21	28.5	8.2	-2.4	65.2*	0.0	-4.2
CC1CC(C)CN(CCOCCSc2ccccc2)C1 (configuration not stated)	17.7	7.3	6.6	69.0*	-5.0	2.5
O=C(NCc1ccco1)c1ccc2nc3sc4c(c3c(=O)n2c1)CCCC4	67.8*	9.0	10.8	2.2	8.0	-0.1
CC(=O)Nc1ccc(-c2csc(NC(=O)c3ccc(C)o3)n2)cc1	nt	-3.1	-3.4	-2.5	-4.0	-2.8
CC1CCCCC12NC(=O)N(Cn1nnc3ccccc3c1=O)C2=O (configuration not stated)	-4.8	-0.7	0.3	-13.1	-7.0	31.1*

Assay outcomes: PubChem, several laboratories
